The text below walks through data of PubChem BioAssay.

Structures are written as SMILES. Calls of active or inactive are those of the source.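 The calls were made as follows: active = z-score of at least 1.8 in each of two replicates, scored against plate mean and spread of sample wells; inactive = the rest.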

The assay in a line: galactose survival enhancers in mitochondrial complex I cybrids – cell-based, galactose medium, ATP luminescence, primary screen (AID 1645843).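 Also: positive z means more ATP and so rescue of galactose-driven cybrid death.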 The conditions noted are these: complex I mutant cybrid cells, 72 h, active compounds read high.
With `CC(C)N(C)C(=O)c1cc(-c2cnc(C(C)(C)C)nc2)nc2cc(F)ccc12`, the z-score is -0.525 (inactive).

On to `Cc1nsc(NC(=O)N2CCCC(C)(CO)C2)n1` (stereo not given), for which the z-score was -0.515 (inactive).

Regarding `Cc1nn(C)cc1-c1ccnc(NC(CC(C)(C)C)c2cccnc2)n1` (stereo not given), the z-score is 1.75 (inactive).

In the case of `Cc1cc(NC(=O)Cn2c(C)nc(Cl)c2Cl)n(C2CCCCC2)n1`, the z-score was -0.41 (inactive).

Turning to `OCC1CCCN(C2CCN(c3ncnc4sccc34)CC2)C1` (stereo not given), the z-score was 1 (inactive).

Take `O=c1cc(-c2ccccc2Cl)nc(-c2ccc(CN3CC[C@H](O)C3)cc2)[nH]1`: the z-score was 0.305 (inactive).

For `O=C(CC1CCCCCC1)N1CCC(Cn2cc(CO)nn2)CC1`, the z-score is -0.5 (inactive).

Take `O=C(Cn1ccc(-c2cccnc2)n1)Nc1ccnn1Cc1cccs1`: the z-score is -0.545 (inactive).

`CN1CCN(CC(C)(C)C)CC1CCO` (stereo not given): the z-score was -0.57 (inactive).

In the case of `COc1cc(N2CCCC(c3nc(C(C)C)no3)C2)nc(N)n1` (stereo not given), the z-score is 0.815 (inactive).

In the case of `C=C1C2(C(=O)N3CCC(c4cccc(OC)c4OC)C3)CCC(C2)C1(C)C` (stereo not given), the z-score was 1.19 (inactive).

On to `c1ccc(-c2nccn2Cc2nc(-c3ccccn3)no2)cc1`, for which the z-score was 1.27 (inactive).

In the case of `O=C(C1CCCCCC1)N1CCCC(Cn2cc(-c3ccccn3)nn2)C1` (stereo not given), the z-score is -0.33 (inactive).

For `Cc1ccc(-c2nn(CC(=O)Nc3cnn(C)n3)c3ccccc23)c(F)c1`, the z-score was -0.4 (inactive).

For `CCCCc1ncc(-c2nc3ccc(C)cc3c(C(=O)N(C)CC)c2C)cn1`, the z-score was -0.54 (inactive).

For the molecule `Cc1ccc(Nc2nc(N)nc(-c3ccc(C(=O)N(C)C)cc3)n2)cc1`, the z-score was 2.23 (active).

Turning to `CCC(CC)(CCC#N)CNC1COC2(CCCC2)C1` (stereo not given), the z-score is -0.555 (inactive).

In the case of `CCc1ncc(-c2cc(C(=O)N3CCC(C)(C)C3)c3ccc(F)cc3n2)cn1`, the z-score was -0.56 (inactive).

For `CNCc1cn(C2CCN(CCC(C)CC(C)(C)C)CC2)nn1` (stereo not given), the z-score is -0.49 (inactive).

Take `Cc1sc2ccccc2c1-c1ccn(CC(=O)Nc2ccnn2C(C)C)n1`: the z-score is -0.855 (inactive).

Regarding `CCC1(CC)CC1C(=O)N1CCC(n2cc(C(C)(C)O)nn2)CC1` (stereo not given), the z-score is -0.515 (inactive).

Turning to `Cc1ccc2c(C(=O)N3CCCCC3)cc(-c3cnn(C(C)C)c3)nc2c1`, the z-score is -0.385 (inactive).

Take `CCCn1nc(NC(=O)Cn2ccc(-c3ccccc3F)n2)c2ccccc21`: the z-score is -1.28 (inactive).

As to `Cc1cc(C)c(CNC(C)CCCC(C)(C)O)c(C)c1CO` (stereo not given), the z-score was 0.19 (inactive).

On to `Cc1cc(N2CCC(Cn3cc(CN)nn3)CC2)nc(-c2ccccc2O)n1`, for which the z-score is -1.23 (inactive).

With `O=c1cc(CCn2cccn2)nc(-c2ccc(CN3CCC[C@@H](O)C3)cc2)[nH]1`, the z-score was -0.025 (inactive).

`CCc1n[nH]c2c1CN(C(=O)c1cc(C)nc3ccc(F)cc13)CC2`: the z-score was -0.42 (inactive).

As to `CCC1(CC)CC1C(=O)N1CCC(n2cc(C3CC3)nn2)CC1` (stereo not given), the z-score is -0.51 (inactive).

Regarding `CC(C)n1cc(-c2cc(C(=O)N3CCC(C)(C)C3)c3ccc(F)cc3n2)cn1`, the z-score is 0.14 (inactive).

With `COC(=O)c1ccc(N2CCC(c3ccccc3Cl)C2)nc1` (stereo not given), the z-score was 0.895 (inactive).

On to `CCC1CN(C(=O)c2cc(-c3cnn(C)c3)nc3c(C)c(C)ccc23)CCO1` (stereo not given), for which the z-score was 3.04 (active).

Take `COc1cccc2ccc(-c3ccc(C(C)=O)cc3)nc12`: the z-score was 2.67 (active).

Take `Cc1ccc(OCc2nnc(NC(=O)NCCc3cnc[nH]3)s2)cc1`: the z-score is -0.48 (inactive).

For `Cc1nn(C)c(C)c1-c1ccnc(NCCc2nc(-c3ccccn3)no2)n1`, the z-score was -0.395 (inactive).

Consider `COc1ccc(F)c(-c2cnc(C)[nH]2)c1`, for which the z-score is -0.545 (inactive).

With `CC[C@H](C)[C@H](N)C(=O)N1CCC(Cn2cc(C3CCCCC3)nn2)CC1`, the z-score is -0.81 (inactive).

For `CC(CCN1CCC(Cn2cc(CCO)nn2)CC1)CC(C)(C)C` (stereo not given), the z-score is -0.27 (inactive).

Consider `CC1(C(=O)N2CCC(n3cc(C(C)(C)C)nn3)CC2)CCCO1` (stereo not given), for which the z-score is -0.79 (inactive).

On to `Cc1ccc(CC(=O)Nc2ccnn2C2CCCCC2)cc1F`, for which the z-score is 0.325 (inactive).

In the case of `Cc1cc(C(F)(F)F)nc(CNC(=O)c2ccc3nccnc3c2)n1`, the z-score was -0.69 (inactive).
